Compounds without any hit were thinned out: in the full panel of roughly 83,000, 20% have a hit.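 For each line, cells grew in 96-well plates with the test compound present at a single concentration for 48 hours.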
Experiments:
Assay in all cases: NCI-60 one-dose screen, 48 h (100 = growth as untreated, 0 = no growth, -100 = all killed); active means growth percent below 10; inactive means the rest
[1] = tested on: HCT-15 colon; details: 10 µM unless noted
[2] = tested on: HT29 colon; details: 10 µM unless noted
[3] = tested on: SNB-75 CNS; details: 10 µM unless noted
[4] = tested on: SNB-19 CNS; details: 10 µM unless noted
[5] = tested on: U251 CNS; details: 10 µM unless noted
[6] = tested on: PC-3 prostate; details: 10 µM unless noted
[7] = tested on: SK-MEL-5 melanoma; details: 10 µM unless noted
[8] = tested on: UACC-62 melanoma; details: 10 µM unless noted
[9] = tested on: LOX IMVI melanoma; details: 10 µM
[10] = tested on: SK-MEL-28 melanoma; details: 10 µM unless noted
[11] = tested on: SK-MEL-2 melanoma; details: 10 µM unless noted
[12] = tested on: EKVX NSCLC; details: 10 µM unless noted
[13] = tested on: SN12C renal; details: 10 µM unless noted
[14] = tested on: UO-31 renal; details: 10 µM unless noted
[15] = tested on: TK-10 renal; details: 10 µM unless noted
[16] = tested on: ACHN renal; details: 10 µM unless noted
[17] = tested on: CAKI-1 renal; details: 10 µM unless noted
[18] = tested on: A498 renal; details: 10 µM unless noted
[19] = tested on: MOLT-4 leukemia; details: 10 µM unless noted
[20] = tested on: CCRF-CEM leukemia; details: 10 µM unless noted

Measured: growth

CCN1CCCC(N2c3ccccc3Sc3ccccc32)C1 (configuration not stated)
inactive: [1] 102% | [2] 89.3% | [3] 92.8% | [4] 110% | [5] 94.6% | [6] 97.4% | [7] 97% | [8] 104% | [9] 91.2% | [10] 105% | [11] 97.4% | [12] 116% | [13] 101% | [14] 79.1% | [15] 78.8% | [16] 98.5% | [17] 101% | [18] 100% | [19] 96.3%

O=Cc1c(O)c2ccccc2[nH]c1=O
inactive: [1] 95.2% | [2] 116% | [3] 77.9% | [4] 104% | [5] 94.3% | [6] 94.4% | [7] 95.1% | [8] 87.9% | [9] 98.5% | [10] 107% | [11] 106% | [12] 113% | [13] 92.3% | [14] 81.6% | [15] 106% | [16] 91.5% | [17] 98.1% | [18] 119% | [20] 108% | [19] 104%

CC1(C)C2CCC1(C)C1(C2)OCCS1 (configuration not stated)
inactive: [1] 95.9% | [2] 110% | [3] 78.5% | [4] 88.8% | [5] 97% | [6] 92.4% | [7] 93.8% | [8] 87% | [9] 92.2% | [10] 102% | [11] 104% | [12] 87.4% | [13] 87.6% | [14] 90.1% | [15] 97.9% | [16] 102% | [17] 87.2% | [18] 113% | [20] 110% | [19] 99.6%

CCC1CCC(C)NC1 (configuration not stated)
inactive: [1] 91.5% | [2] 104% | [3] 88.6% | [4] 100% | [5] 95.7% | [6] 94.2% | [7] 98.9% | [8] 99.3% | [9] 95.9% | [10] 102% | [11] 115% | [12] 92.5% | [13] 106% | [14] 93.5% | [15] 97.3% | [16] 102% | [17] 102% | [18] 65.6% | [19] 105%

C#CC(O)c1ccccc1 (configuration not stated)
inactive: [1] 103% | [2] 105% | [3] 103% | [4] 104% | [5] 97.2% | [6] 97.3% | [7] 97.8% | [8] 103% | [9] 103% | [10] 109% | [11] 106% | [12] 103% | [13] 104% | [14] 101% | [15] 99.5% | [16] 104% | [17] 103% | [18] 94.2% | [19] 99.4%

CN=S(=O)(OCCCCCOS(=O)(=NC)c1ccc(C)cc1)c1ccc(C)cc1 (configuration not stated)
inactive: [1] 108% | [2] 95.8% | [3] 77.1% | [4] 97.3% | [5] 93.8% | [6] 75.6% | [7] 93.8% | [8] 86.5% | [9] 88.1% | [10] 93.5% | [11] 94% | [12] 95.4% | [13] 95.1% | [14] 49.4% | [15] 118% | [16] 77.2% | [17] 74.6% | [18] 87.6% | [20] 39.6% | [19] 78.6%

Nc1cc(N)ncn1
inactive: [1] 102% | [2] 104% | [3] 88.9% | [4] 96.1% | [5] 104% | [6] 97.7% | [7] 98.3% | [8] 99.6% | [9] 98.4% | [10] 98.9% | [11] 113% | [12] 102% | [13] 97.1% | [14] 94% | [15] 102% | [16] 102% | [17] 102% | [18] 93.8% | [20] 99.2% | [19] 93.5%

O=[N+]([O-])c1c(O)c(CNCCCO)cc(CNCCCO)c1O
inactive: [1] 106% | [2] 107% | [3] 91.2% | [4] 105% | [5] 99.6% | [6] 88.7% | [7] 119% | [8] 97.7% | [9] 93.9% | [10] 121% | [11] 87.9% | [12] 96.1% | [13] 104% | [14] 63.7% | [15] 111% | [16] 93.9% | [17] 100% | [18] 130% | [20] 119% | [19] 73.2%
